This note sets out measurements from PMC7862700, “An all-to-all approach to the identification of sequence-specific readers for epigenetic DNA modifications on cytosine”.

Common to all, as to assay: DAPPL (digital affinity profiling via proximity ligation, sequencing); 10 mM Tris-HCl pH 7.5, 50 mM NaCl, 1 mM DTT, 4% glycerol, room temperature, 30 min; GST-TFs on glutathione beads, 16-mer random dsDNA library, 0.1% formaldehyde crosslink after washing; high values mean tight binding
The target of one test is T1, FEV (Homo sapiens, UniProt Q99581 1-238).
T1 sequence: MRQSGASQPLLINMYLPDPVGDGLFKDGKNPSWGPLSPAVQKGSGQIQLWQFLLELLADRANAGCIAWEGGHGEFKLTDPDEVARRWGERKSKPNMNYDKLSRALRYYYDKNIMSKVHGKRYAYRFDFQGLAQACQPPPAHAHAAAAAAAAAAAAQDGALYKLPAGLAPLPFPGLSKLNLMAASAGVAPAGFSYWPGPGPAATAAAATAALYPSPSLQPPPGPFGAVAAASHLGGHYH
To be noted: protein: recombinant; tags: N-terminal GST; dsDNA, one strand shown. In outline: (§1)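 Human transcription factors fused to GST were expressed in yeast, captured on glutathione beads, given DNA barcodes and pooled with a GST-only negative control. Pools were incubated with 200 nmole of a 16-mer random double-stranded DNA library in Tris/NaCl/DTT/glycerol buffer at room temperature for 30 min. They were then washed, crosslinked with 0.1% formaldehyde, proximity-ligated (BsaI/T4 ligase, 1 h, 37 °C), PCR-amplified and sequenced on an Illumina NextSeq500. Binding signal is each 6-mer's read frequency for a factor divided by its frequency for the GST control.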

For another test, the target named is ETV5 (Homo sapiens, UniProt P41161 1-510). The settings on record: protein: recombinant; tags: N-terminal GST; dsDNA, one strand shown. In outline: as §1
In a further test the target is HSF1 (Homo sapiens, UniProt Q00613 1-529). The settings on record: protein: recombinant; tags: N-terminal GST; chain copies: 3; dsDNA, one strand shown. In outline:
as §1

A further test deals with T2, SPIC (Homo sapiens, UniProt Q8N5J4 1-248).
T2 sequence: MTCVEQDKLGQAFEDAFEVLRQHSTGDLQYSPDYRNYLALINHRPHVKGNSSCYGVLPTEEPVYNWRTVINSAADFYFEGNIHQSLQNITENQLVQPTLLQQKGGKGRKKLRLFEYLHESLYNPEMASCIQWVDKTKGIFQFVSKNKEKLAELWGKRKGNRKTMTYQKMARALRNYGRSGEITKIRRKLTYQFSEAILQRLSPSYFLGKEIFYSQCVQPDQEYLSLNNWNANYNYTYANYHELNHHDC
The settings on record: protein: recombinant; tags: N-terminal GST; dsDNA, one strand shown. In outline:
as §1

A further test has as its target ELF4 (Homo sapiens, UniProt Q99607 1-663). The settings on record: protein: recombinant; tags: N-terminal GST; dsDNA, one strand shown. In outline: as §1
In the next test the target is T3, ELK4 (Homo sapiens, UniProt P28324-2 1-405).
T3 sequence: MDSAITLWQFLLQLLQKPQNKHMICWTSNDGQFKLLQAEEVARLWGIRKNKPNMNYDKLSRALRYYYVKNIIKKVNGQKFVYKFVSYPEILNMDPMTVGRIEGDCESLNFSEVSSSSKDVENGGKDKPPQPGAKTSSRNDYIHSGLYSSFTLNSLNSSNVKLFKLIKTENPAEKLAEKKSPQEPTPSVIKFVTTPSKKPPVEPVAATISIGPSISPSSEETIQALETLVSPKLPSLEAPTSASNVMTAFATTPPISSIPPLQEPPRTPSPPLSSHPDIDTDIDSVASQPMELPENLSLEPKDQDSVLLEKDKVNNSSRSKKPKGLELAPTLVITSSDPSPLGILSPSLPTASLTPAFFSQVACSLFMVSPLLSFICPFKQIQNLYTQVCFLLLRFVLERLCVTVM
To be noted: protein: recombinant; tags: N-terminal GST; dsDNA, one strand shown. In outline:
as §1

In another test the target is T4, ETV2 (Homo sapiens, UniProt O00321 1-342).
T4 sequence: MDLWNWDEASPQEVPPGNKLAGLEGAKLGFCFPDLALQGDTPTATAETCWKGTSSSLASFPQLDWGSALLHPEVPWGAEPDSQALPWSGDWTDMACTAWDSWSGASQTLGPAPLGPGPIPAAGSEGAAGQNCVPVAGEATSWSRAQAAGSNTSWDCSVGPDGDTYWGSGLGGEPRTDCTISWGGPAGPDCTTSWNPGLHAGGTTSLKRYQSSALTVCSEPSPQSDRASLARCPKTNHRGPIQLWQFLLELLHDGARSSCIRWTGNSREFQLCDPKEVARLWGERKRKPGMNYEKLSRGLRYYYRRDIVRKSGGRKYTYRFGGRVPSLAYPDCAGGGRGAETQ
The settings on record: protein: recombinant; tags: N-terminal GST; dsDNA, one strand shown. In outline:
as §1

Another test has as its target T5, ELF3 (Homo sapiens, UniProt P78545 1-371).
T5 sequence: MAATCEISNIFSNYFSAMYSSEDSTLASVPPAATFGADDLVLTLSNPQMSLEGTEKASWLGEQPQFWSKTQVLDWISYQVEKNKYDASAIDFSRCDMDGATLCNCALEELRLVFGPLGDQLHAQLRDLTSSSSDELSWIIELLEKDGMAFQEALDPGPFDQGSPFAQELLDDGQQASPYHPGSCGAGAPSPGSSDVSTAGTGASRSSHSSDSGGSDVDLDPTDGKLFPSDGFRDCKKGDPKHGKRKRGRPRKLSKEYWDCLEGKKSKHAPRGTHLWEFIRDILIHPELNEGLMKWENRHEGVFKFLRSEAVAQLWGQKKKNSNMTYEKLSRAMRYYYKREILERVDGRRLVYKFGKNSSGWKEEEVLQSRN
The settings on record: protein: recombinant; tags: N-terminal GST; dsDNA, one strand shown. In outline: as §1

The target in another test is CRX (Homo sapiens, UniProt O43186 1-299). To be noted: protein: recombinant; tags: N-terminal GST; dsDNA, one strand shown. In outline:
as §1

Another test concerns the target ETV1 (Homo sapiens, UniProt P50549 1-477). The settings on record: protein: recombinant; tags: N-terminal GST; dsDNA, one strand shown. In outline:
as §1

Another test concerns the target T6, ERF (Homo sapiens, UniProt P50548 1-548).
T6 sequence: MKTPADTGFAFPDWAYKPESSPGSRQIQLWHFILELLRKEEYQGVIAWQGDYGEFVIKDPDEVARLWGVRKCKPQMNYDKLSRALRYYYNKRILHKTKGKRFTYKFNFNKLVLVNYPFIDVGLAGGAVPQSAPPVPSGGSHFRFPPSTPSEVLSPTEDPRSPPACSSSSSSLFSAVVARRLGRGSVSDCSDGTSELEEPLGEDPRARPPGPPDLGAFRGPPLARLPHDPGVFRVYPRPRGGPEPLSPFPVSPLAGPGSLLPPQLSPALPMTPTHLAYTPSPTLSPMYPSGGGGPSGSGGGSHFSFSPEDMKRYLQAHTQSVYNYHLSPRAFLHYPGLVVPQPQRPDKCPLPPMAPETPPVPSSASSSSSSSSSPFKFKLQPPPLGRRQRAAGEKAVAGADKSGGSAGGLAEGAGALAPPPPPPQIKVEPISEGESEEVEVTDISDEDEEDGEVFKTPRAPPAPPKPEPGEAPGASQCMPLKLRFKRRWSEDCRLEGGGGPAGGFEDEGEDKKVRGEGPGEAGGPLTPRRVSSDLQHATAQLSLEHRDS
The settings on record: protein: recombinant; tags: N-terminal GST; dsDNA, one strand shown. In outline:
as §1

In the next test the target is T7, ETV3L (Homo sapiens, UniProt Q6ZN32 1-361).
T7 sequence: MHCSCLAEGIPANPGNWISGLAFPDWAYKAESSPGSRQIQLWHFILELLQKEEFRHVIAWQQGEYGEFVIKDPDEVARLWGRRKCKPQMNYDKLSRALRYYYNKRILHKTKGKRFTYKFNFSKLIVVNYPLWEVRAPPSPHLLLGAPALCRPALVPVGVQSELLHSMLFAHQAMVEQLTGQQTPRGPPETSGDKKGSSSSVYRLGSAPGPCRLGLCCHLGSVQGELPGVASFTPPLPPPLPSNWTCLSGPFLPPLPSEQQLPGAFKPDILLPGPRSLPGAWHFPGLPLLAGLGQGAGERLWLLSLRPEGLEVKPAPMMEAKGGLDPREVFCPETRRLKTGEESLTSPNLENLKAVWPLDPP
The settings on record: protein: recombinant; tags: N-terminal GST; dsDNA, one strand shown. In outline:
as §1

A further test has as its target T8, ETS2 (Homo sapiens, UniProt P15036 1-469).
T8 sequence: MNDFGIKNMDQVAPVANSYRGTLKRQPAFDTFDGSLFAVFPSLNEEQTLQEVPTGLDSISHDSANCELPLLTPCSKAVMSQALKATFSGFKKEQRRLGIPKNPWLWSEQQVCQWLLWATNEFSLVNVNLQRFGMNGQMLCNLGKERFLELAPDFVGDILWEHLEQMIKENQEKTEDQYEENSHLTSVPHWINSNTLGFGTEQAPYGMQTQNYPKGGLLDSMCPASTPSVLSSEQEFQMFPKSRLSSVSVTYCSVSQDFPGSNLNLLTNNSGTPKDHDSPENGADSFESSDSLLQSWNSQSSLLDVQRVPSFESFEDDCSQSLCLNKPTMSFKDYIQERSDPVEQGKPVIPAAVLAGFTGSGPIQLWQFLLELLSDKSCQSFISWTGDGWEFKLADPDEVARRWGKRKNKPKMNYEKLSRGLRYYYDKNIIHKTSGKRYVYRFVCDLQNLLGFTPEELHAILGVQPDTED
To be noted: protein: recombinant; tags: N-terminal GST; dsDNA, one strand shown. In outline: as §1

For the next test, the target named is T9, SPDEF (Homo sapiens, UniProt O95238 1-335).
T9 sequence: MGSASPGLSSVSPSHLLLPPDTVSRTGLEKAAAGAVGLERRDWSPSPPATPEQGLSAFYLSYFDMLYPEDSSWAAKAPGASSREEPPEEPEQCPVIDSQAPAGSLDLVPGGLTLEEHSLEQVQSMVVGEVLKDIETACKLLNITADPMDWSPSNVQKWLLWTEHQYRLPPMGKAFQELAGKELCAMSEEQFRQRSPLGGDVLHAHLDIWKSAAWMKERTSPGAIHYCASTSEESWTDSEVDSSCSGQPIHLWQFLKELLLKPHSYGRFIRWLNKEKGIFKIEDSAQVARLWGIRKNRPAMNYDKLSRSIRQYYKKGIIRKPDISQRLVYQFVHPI
The settings on record: protein: recombinant; tags: N-terminal GST; dsDNA, one strand shown. In outline:
as §1

The target in the next test is T10, ETV7 (Homo sapiens, UniProt Q9Y603 1-341).
T10 sequence: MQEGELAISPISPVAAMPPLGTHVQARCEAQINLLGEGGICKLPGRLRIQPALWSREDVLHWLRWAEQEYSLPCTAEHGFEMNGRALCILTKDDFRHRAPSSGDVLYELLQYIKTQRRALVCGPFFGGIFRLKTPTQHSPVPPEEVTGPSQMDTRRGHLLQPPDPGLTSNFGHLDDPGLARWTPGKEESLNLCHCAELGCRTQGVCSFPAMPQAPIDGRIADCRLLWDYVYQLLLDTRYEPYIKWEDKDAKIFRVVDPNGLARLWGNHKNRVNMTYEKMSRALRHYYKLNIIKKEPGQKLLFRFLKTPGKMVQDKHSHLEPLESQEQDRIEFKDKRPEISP
The settings on record: protein: recombinant; tags: N-terminal GST; dsDNA, one strand shown. In outline: as §1

In a further test the target is T11, ELF5 (Homo sapiens, UniProt Q9UKW6-2 1-255).
T11 sequence: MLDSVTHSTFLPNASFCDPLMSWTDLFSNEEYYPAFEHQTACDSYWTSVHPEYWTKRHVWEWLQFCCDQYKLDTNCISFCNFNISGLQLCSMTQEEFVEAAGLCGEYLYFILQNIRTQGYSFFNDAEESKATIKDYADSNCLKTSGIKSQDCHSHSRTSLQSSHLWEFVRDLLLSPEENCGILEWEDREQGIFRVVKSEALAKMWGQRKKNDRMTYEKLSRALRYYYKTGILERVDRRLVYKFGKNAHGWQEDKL
The settings on record: protein: recombinant; tags: N-terminal GST; dsDNA, one strand shown. In outline: as §1

Another test concerns the target T12, ETV3 (Homo sapiens, UniProt P41162-2 1-143).
T12 sequence: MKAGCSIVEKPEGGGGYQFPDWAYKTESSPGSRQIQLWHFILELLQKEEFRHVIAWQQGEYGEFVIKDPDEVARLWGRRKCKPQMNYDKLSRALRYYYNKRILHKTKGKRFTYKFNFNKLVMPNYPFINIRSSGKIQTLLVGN
The settings on record: protein: recombinant; tags: N-terminal GST; dsDNA, one strand shown. In outline: as §1

For a further test, the target named is ETV6 (Homo sapiens, UniProt P41212 1-452). The settings on record: protein: recombinant; tags: N-terminal GST; dsDNA, one strand shown. In outline:
as §1

Chain of ELF4 (Q99607 whole entry): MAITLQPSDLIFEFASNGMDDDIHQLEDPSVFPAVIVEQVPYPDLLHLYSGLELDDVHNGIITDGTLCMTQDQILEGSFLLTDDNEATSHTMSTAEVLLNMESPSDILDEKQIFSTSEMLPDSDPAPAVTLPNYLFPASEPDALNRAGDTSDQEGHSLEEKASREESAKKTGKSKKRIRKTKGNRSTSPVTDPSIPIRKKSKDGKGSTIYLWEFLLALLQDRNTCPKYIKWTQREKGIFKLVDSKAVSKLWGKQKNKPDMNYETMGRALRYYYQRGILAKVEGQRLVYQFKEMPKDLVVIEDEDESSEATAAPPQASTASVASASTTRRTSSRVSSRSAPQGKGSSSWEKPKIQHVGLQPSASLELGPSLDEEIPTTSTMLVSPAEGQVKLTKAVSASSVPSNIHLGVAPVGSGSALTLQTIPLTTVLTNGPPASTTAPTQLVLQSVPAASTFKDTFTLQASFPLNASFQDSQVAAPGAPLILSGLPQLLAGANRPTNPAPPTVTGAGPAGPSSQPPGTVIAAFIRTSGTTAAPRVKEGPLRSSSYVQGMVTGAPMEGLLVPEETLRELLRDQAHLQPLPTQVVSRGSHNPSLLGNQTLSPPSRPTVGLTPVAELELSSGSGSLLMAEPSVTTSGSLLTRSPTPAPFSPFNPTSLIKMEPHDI
Chain of CRX (O43186 whole entry): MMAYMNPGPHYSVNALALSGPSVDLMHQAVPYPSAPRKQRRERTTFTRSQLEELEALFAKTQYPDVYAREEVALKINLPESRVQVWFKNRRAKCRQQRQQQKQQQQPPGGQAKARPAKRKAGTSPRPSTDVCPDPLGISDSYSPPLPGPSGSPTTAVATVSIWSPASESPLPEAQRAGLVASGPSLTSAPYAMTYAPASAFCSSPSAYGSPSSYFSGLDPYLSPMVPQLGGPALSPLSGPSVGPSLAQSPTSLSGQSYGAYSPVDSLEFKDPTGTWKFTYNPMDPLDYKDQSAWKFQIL
Chain of ETV1 (P50549 whole entry): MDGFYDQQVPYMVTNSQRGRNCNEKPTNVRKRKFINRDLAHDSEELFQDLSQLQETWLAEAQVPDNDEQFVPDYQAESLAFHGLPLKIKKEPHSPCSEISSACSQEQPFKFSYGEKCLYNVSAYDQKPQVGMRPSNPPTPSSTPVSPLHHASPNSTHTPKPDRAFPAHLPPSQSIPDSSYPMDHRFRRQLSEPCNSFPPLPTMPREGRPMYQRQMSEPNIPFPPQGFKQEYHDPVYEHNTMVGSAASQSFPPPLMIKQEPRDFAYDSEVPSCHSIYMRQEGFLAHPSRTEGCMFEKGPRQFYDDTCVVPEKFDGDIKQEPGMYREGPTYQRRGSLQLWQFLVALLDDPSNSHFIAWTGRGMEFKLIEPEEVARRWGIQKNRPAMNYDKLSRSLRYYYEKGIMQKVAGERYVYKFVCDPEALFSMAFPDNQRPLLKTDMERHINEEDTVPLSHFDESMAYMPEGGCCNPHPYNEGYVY
Chain of ETV5 (P41161 whole entry): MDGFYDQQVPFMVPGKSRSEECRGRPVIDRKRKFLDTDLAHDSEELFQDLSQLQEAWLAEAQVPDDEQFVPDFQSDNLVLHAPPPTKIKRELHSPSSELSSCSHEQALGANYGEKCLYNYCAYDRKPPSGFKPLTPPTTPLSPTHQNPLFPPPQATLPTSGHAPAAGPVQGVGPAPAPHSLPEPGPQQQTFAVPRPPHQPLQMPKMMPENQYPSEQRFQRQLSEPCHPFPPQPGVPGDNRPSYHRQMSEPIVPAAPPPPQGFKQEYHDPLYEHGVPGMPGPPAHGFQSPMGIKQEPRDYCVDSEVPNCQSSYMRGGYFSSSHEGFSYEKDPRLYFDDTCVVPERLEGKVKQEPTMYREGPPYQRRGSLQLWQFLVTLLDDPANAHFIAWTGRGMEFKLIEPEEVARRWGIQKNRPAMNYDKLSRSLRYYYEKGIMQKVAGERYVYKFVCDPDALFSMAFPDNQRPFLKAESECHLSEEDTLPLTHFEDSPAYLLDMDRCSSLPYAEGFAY
Chain of HSF1 (Q00613 whole entry): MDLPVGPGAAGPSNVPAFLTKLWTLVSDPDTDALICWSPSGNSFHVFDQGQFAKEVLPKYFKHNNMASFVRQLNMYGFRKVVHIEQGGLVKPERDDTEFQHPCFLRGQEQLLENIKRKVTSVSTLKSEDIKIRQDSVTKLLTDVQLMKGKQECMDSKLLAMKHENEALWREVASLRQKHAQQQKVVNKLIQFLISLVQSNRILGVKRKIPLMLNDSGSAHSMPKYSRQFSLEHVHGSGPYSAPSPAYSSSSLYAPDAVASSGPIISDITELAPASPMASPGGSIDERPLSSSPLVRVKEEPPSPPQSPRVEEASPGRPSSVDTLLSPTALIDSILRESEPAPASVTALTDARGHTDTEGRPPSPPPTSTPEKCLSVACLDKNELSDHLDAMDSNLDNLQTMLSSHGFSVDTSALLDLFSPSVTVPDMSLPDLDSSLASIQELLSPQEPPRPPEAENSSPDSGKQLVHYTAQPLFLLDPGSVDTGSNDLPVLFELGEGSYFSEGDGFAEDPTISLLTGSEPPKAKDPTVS
Chain of ETV6 (P41212 whole entry): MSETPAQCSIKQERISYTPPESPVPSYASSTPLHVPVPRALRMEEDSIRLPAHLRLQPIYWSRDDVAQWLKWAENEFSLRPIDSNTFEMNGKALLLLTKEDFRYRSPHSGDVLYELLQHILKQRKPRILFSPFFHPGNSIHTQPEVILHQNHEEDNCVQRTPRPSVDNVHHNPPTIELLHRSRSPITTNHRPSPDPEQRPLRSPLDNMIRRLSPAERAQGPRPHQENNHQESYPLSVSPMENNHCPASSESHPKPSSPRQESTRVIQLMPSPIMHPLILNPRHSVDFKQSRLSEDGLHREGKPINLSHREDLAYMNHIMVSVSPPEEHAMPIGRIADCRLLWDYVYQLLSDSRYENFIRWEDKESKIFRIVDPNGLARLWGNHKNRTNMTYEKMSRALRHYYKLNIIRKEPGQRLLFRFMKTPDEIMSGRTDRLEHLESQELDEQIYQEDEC

Consider TTCCTT, for which the binding signal with FEV was 1.76 fold enrichment (6-mer frequency, TF over GST control); with ETV5, 2 fold enrichment (6-mer frequency, TF over GST control); in the test with HSF1, 1.61 fold enrichment (6-mer frequency, TF over GST control); with SPIC it was 1.99 fold enrichment (6-mer frequency, TF over GST control); in the test with ELF4 it was 1.79 fold enrichment (6-mer frequency, TF over GST control); with ELK4, 1.75 fold enrichment (6-mer frequency, TF over GST control). Also, the binding signal in the test with ETV2 is 1.79 fold enrichment (6-mer frequency, TF over GST control); with ELF3 it was 1.76 fold enrichment (6-mer frequency, TF over GST control); with CRX, 1.33 fold enrichment (6-mer frequency, TF over GST control); with ETV1 it was 2.04 fold enrichment (6-mer frequency, TF over GST control); with ERF it was 1.77 fold enrichment (6-mer frequency, TF over GST control); with ETV3L, 1.91 fold enrichment (6-mer frequency, TF over GST control). Also, the binding signal in the test with ETS2 was 1.94 fold enrichment (6-mer frequency, TF over GST control); with SPDEF, 1.77 fold enrichment (6-mer frequency, TF over GST control); in the test with ETV7 it was 1.92 fold enrichment (6-mer frequency, TF over GST control); in the test with ELF5, 3.67 fold enrichment (6-mer frequency, TF over GST control); with ETV3, 2.13 fold enrichment (6-mer frequency, TF over GST control); in the test with ETV6 it was 2.1 fold enrichment (6-mer frequency, TF over GST control).
